Sampled rows, rich in hits. Any-hit rate of the full collection: about 4.6%.
tim23-1 inh: tim23-1 yeast growth inhibition | S. cerevisiae tim23-1 growth, BacTiter-Glo luminescence, 24 h | inhibition, % at 20 µM | 330,000 tested, 1.3% active;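 active means growth inhibition of the mutant yeast at or above 50%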;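 further: temperature-sensitive mutant grown at 25 °C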
TIM10 inh: inhibits growth of TIM10 yeast strain; S. cerevisiae TIM10 strain growth, BacTiter-Glo luminescence, 24 h; inhibition, % at 10 µM; 330,000 tested, 1.4% active; AID 463195;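 active means inhibition of 40% or more at the single tested concentration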;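 further: wild-type TIM10 isogenic control strain grown at permissive 25 °C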
NALP3 yeast inh: inhibitors of NALP3 inflammasome in yeast; Yeast reconstituted NLRP3/ASC/caspase-1, beta-gal luminescence, 24 h; inhibition, % at 10 µM; 330,000 tested, 0.39% active; AID 2825;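 active means inhibition of 50% or more; inactive means inhibition below 50%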
tim10-1 inh: inhibits growth of tim10-1 mutant yeast. S. cerevisiae tim10-1 ts strain growth, BacTiter-Glo, 24 h. inhibition, % at 20 µM. 330,000 tested, 2.2% active;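 active means inhibition of at least 40%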;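 further: mutant grown at 25 °C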
SKKanGAS inh: inhibitors of SKKanGAS S. pyogenes growth in kanamycin (SK-promoter or general growth effect) | BacTiter-Glo, 6 h | inhibition, % at 7.5 µM | 300,000 tested, 1.3% active | AID 1662;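 active means mean replicate score, as percent of positive control median, at least 50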;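 further: strain carries kanamycin resistance gene driven by streptokinase promoter and grows in 40 µg/ml kanamycin; loss of luminescence reflects streptokinase promoter inhibition or plain growth inhibition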
NALP3 confirm: confirmation of NALP3 inhibitors in yeast; shares compounds with NALP3 yeast inh; yeast expressing human NALP3, luminescence; inhibition, % at 10 µM; 1,300 tested, 81% active; AID 435006; in the data active means inhibition above about 48%
Casp1 ASC ctr: counter-screen for NALP3 inhibitors: yeast caspase-1-ASC | shares compounds with NALP3 yeast inh | yeast expressing Caspase-1-ASC, luminescence counter screen | inhibition, % at 10 µM | 1,000 tested, 66% active | AID 488784
NALP3 yeast rt: yeast NALP3 inhibition, confirmed on retest; shares compounds with NALP3 yeast inh; yeast expressing human NALP3, luminescence read-out; inhibition, % at 10 µM; 1,000 tested, 53% active
Hits are given with their value. Unless noted, no stated cut-off is given here; in the data, active means inhibition above about 50%; inactive means the rest.

For O=C(NNC(=S)NC(=O)c1ccc(Br)cc1)c1ccc([N+](=O)[O-])cc1 the results were tim23-1 inh inactive, TIM10 inh inactive, NALP3 yeast inh 53.5, tim10-1 inh inactive, SKKanGAS inh 100.2, NALP3 confirm inactive, Casp1 ASC ctr inactive and NALP3 yeast rt 54.4.
Cc1ccc(C(=O)NC(=S)NNC(=O)c2ccccc2O)cc1 was read as tim23-1 inh inactive, TIM10 inh inactive, NALP3 yeast inh 53.2, tim10-1 inh inactive, SKKanGAS inh 102.1, NALP3 confirm 56.0, Casp1 ASC ctr inactive and NALP3 yeast rt inactive.
O=C1C2C3C=CC(C3=C3CCCCC3)C2C(=O)N1c1ccccc1 (configuration not stated) was read as tim23-1 inh inactive, TIM10 inh inactive, NALP3 yeast inh 57.7, tim10-1 inh inactive, SKKanGAS inh inactive, NALP3 confirm 65.0, Casp1 ASC ctr inactive and NALP3 yeast rt inactive.
For COc1cccc(OC)c1C(=O)NCCc1ccccc1 the results were tim23-1 inh inactive, TIM10 inh inactive, NALP3 yeast inh inactive, tim10-1 inh inactive and SKKanGAS inh inactive.
O=C(NCCCCc1ccccc1)c1ccccc1F was read as tim23-1 inh inactive, TIM10 inh inactive, NALP3 yeast inh 54, tim10-1 inh inactive, SKKanGAS inh inactive, NALP3 confirm 62, Casp1 ASC ctr 53 and NALP3 yeast rt inactive.
O=C(CSc1ncnc2c1oc1ccccc12)Nc1cccc(F)c1 was read as tim23-1 inh inactive, TIM10 inh inactive, NALP3 yeast inh inactive, tim10-1 inh inactive and SKKanGAS inh inactive.
Screening CCN(CC)S(=O)(=O)c1cc(C)c(C)cc1Br returned tim23-1 inh inactive, TIM10 inh inactive, NALP3 yeast inh 58.2, tim10-1 inh inactive, SKKanGAS inh inactive, NALP3 confirm 54.5, Casp1 ASC ctr 53.2 and NALP3 yeast rt inactive.
For CCOc1ccc(-c2nc(N)ncc2-c2ccc(OC)cc2)c(O)c1 the results were tim23-1 inh inactive, TIM10 inh inactive, NALP3 yeast inh inactive, tim10-1 inh inactive and SKKanGAS inh inactive.
CSc1nc2ccc(S(=O)(=O)N3CCCCC3)cc2s1 was read as tim23-1 inh inactive, TIM10 inh inactive, NALP3 yeast inh 63, tim10-1 inh inactive, SKKanGAS inh inactive, NALP3 confirm 82, Casp1 ASC ctr inactive and NALP3 yeast rt inactive.
`O=C(NCCCCc1ccccc1)c1ccc(Br)cc1` gave tim23-1 inh inactive, TIM10 inh inactive, NALP3 yeast inh 59, tim10-1 inh inactive, SKKanGAS inh inactive, NALP3 confirm 61, Casp1 ASC ctr inactive and NALP3 yeast rt inactive.
`CCSc1oc(-c2ccco2)nc1S(=O)(=O)c1ccc(C)cc1` gave tim23-1 inh inactive, TIM10 inh inactive, NALP3 yeast inh 51.7, tim10-1 inh inactive, SKKanGAS inh inactive, NALP3 confirm 49.9, Casp1 ASC ctr 50.2 and NALP3 yeast rt inactive.
For Clc1ccccc1N=C1NN=C(c2cccs2)CS1 the results were tim23-1 inh inactive, TIM10 inh inactive, NALP3 yeast inh 51.7, tim10-1 inh inactive, SKKanGAS inh inactive, NALP3 confirm 70.8, Casp1 ASC ctr 59.5 and NALP3 yeast rt inactive.
Cc1ccccc1C(=O)Nc1nnc(SC(C)C)s1 was read as tim23-1 inh inactive, TIM10 inh inactive, NALP3 yeast inh 51, tim10-1 inh inactive, SKKanGAS inh inactive, NALP3 confirm inactive, Casp1 ASC ctr 71 and NALP3 yeast rt 63.
Screening CC1(C)Cc2c(sc3[nH]c(=O)n(CC(=O)NCC4CCCO4)c(=O)c23)CO1 (configuration not stated) returned tim23-1 inh inactive, TIM10 inh inactive, NALP3 yeast inh inactive, tim10-1 inh inactive and SKKanGAS inh inactive.
CC(C)(C)c1ccc(C(=O)NNc2ccc(F)cc2F)cc1 was read as tim23-1 inh inactive, TIM10 inh inactive, NALP3 yeast inh 53.2, tim10-1 inh inactive, SKKanGAS inh inactive and NALP3 confirm inactive.
Screening CCC(=O)Nc1nc2ccc(NC(C)=O)cc2s1 returned tim23-1 inh inactive, TIM10 inh inactive, NALP3 yeast inh inactive, tim10-1 inh inactive and SKKanGAS inh inactive.
Cc1ccc(C)c(NC(=S)NCCSc2ccc(Cl)cc2)c1 was read as tim23-1 inh inactive, TIM10 inh inactive, NALP3 yeast inh inactive, tim10-1 inh inactive and SKKanGAS inh inactive.
Cc1ccc(C(=O)NCCC(=O)N2CCCC2)cc1 was read as tim23-1 inh inactive, TIM10 inh inactive, NALP3 yeast inh inactive, tim10-1 inh inactive and SKKanGAS inh inactive.
Screening O=C(NC(=S)NNC(=O)c1ccccc1O)c1ccc(F)cc1 returned tim23-1 inh inactive, TIM10 inh inactive, NALP3 yeast inh 50.4, tim10-1 inh inactive, SKKanGAS inh 80.9, NALP3 confirm 66.8, Casp1 ASC ctr inactive and NALP3 yeast rt 52.1.
`CCOC(=O)N1CCN(C(=O)c2ccc3nc(N4CCC(C)CC4)sc3c2)CC1` gave tim23-1 inh inactive, TIM10 inh inactive, NALP3 yeast inh inactive, tim10-1 inh inactive and SKKanGAS inh inactive.
`O=C(Nc1ccc2c(c1)oc1ccccc12)c1cccnc1` gave tim23-1 inh inactive, TIM10 inh inactive, NALP3 yeast inh 74, tim10-1 inh inactive, SKKanGAS inh inactive, NALP3 confirm 60, Casp1 ASC ctr inactive and NALP3 yeast rt inactive.
O=C(Nc1nnc(CCc2ccccc2)s1)c1ccccc1F was read as tim23-1 inh inactive, TIM10 inh inactive, NALP3 yeast inh inactive, tim10-1 inh inactive and SKKanGAS inh inactive.
Screening O=S(=O)(c1cccc(Br)c1)N1CCN(CCc2ccccc2)CC1 returned tim23-1 inh inactive, TIM10 inh inactive, NALP3 yeast inh 53, tim10-1 inh inactive, SKKanGAS inh inactive, NALP3 confirm 71, Casp1 ASC ctr 52 and NALP3 yeast rt inactive.
Screening CC1(C)C(=O)NCCN1C(=O)CC1C(=O)NCCN1Cc1cccc(C(F)(F)F)c1 (configuration not stated) returned tim23-1 inh inactive, TIM10 inh inactive, NALP3 yeast inh inactive, tim10-1 inh inactive and SKKanGAS inh inactive.
`O=c1oc2ccccc2cc1-c1ccc(O)cc1` gave tim23-1 inh inactive, TIM10 inh inactive, NALP3 yeast inh 51.5, tim10-1 inh inactive, SKKanGAS inh inactive and NALP3 confirm inactive.
For O=C(CN1C(=O)NC2(CCCCCC2)C1=O)c1ccc(Cl)s1 the results were tim23-1 inh inactive, TIM10 inh inactive, NALP3 yeast inh inactive, tim10-1 inh inactive and SKKanGAS inh inactive.
COc1cc(/C=N\NC(=O)c2ccc(C)nc2)ccc1OC(=O)c1cccc(F)c1 was read as tim23-1 inh inactive, TIM10 inh inactive, NALP3 yeast inh inactive, tim10-1 inh inactive and SKKanGAS inh inactive.
For S=C(NCCCc1ccccc1)Nc1ccccc1 the results were tim23-1 inh inactive, TIM10 inh inactive, NALP3 yeast inh inactive and tim10-1 inh inactive.
CC(OC(=O)CCCNC(=O)c1ccc(Cl)cc1)C(=O)N(C)Cc1ccccc1 (configuration not stated) was read as tim23-1 inh inactive, TIM10 inh inactive, NALP3 yeast inh inactive, tim10-1 inh inactive and SKKanGAS inh inactive.

Screens from PubChem BioAssay.
